Data from PubChem BioAssay (NCI).
About 83,000 compounds went through this panel and 20% of them were active in at least one assay; those are over-represented in the sample as a whole.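 Cells were grown in 96-well plates and exposed to the test compound at a single concentration for 48 hours; results are reported as percent growth, with values below 10 considered active.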 Activity calls are given as the source filed them.

What was measured:
Assay in all cases: NCI-60 one-dose screen, 48 h (100 = growth as untreated, 0 = no growth, -100 = all killed)
Details in all cases: 10 µM unless noted
SR leukemia = test system: SR leukemia
RPMI-8226 leukemia = test system: RPMI-8226 leukemia
OVCAR-8 ovarian = test system: OVCAR-8 ovarian
OVCAR-5 ovarian = test system: OVCAR-5 ovarian
OVCAR-4 ovarian = test system: OVCAR-4 ovarian
IGROV1 ovarian = test system: IGROV1 ovarian
OVCAR-3 ovarian = test system: OVCAR-3 ovarian
HS 578T breast = test system: HS 578T breast
NCI/ADR-RES ovarian = test system: NCI/ADR-RES ovarian
T-47D breast = test system: T-47D breast
BT-549 breast = test system: BT-549 breast
MDA-MB-435 melanoma = test system: MDA-MB-435 melanoma
SW-620 colon = test system: SW-620 colon
MCF7 breast = test system: MCF7 breast
HCT-116 colon = test system: HCT-116 colon
HCC-2998 colon = test system: HCC-2998 colon
KM12 colon = test system: KM12 colon
SK-OV-3 ovarian = test system: SK-OV-3 ovarian

Measured: growth

Clc1ccc2c(NCCCCNc3nc(N4CCCCC4)nc4ccccc34)ccnc2c1
inactive: OVCAR-8 ovarian 11.7% | OVCAR-5 ovarian 17.1% | OVCAR-4 ovarian 29.8% | IGROV1 ovarian 20.8% | NCI/ADR-RES ovarian 19.3% | BT-549 breast 37% | MCF7 breast 15.8% | KM12 colon 19.6%
active: SR leukemia -35.7% | RPMI-8226 leukemia -45.9% | OVCAR-3 ovarian -27.3% | HS 578T breast -19.9% | T-47D breast -46.7% | MDA-MB-435 melanoma -81.9% | SW-620 colon -1.17% | HCT-116 colon -17.7% | HCC-2998 colon -16.5%

COc1ccc(/C=C/c2nc3ccccc3nc2/C=C/c2ccc(OC)cc2)cc1
inactive: SR leukemia 83.8% | RPMI-8226 leukemia 98.5% | OVCAR-8 ovarian 99.5% | OVCAR-5 ovarian 99.8% | OVCAR-4 ovarian 88.7% | IGROV1 ovarian 110% | OVCAR-3 ovarian 104% | HS 578T breast 90.8% | NCI/ADR-RES ovarian 99.5% | T-47D breast 78.1% | BT-549 breast 104% | MDA-MB-435 melanoma 88.4% | SW-620 colon 92.6% | MCF7 breast 80.9% | HCT-116 colon 89% | HCC-2998 colon 104% | KM12 colon 99.6%

CCOC(=O)n1cc(-c2nonc2-c2cn(C)c3ncccc23)c2cc(F)ccc21
inactive: SR leukemia 84% | RPMI-8226 leukemia 58.3% | OVCAR-8 ovarian 84.5% | OVCAR-5 ovarian 87.7% | OVCAR-4 ovarian 55.3% | IGROV1 ovarian 56.3% | OVCAR-3 ovarian 77.6% | HS 578T breast 79.4% | NCI/ADR-RES ovarian 74% | T-47D breast 10.4% | BT-549 breast 93.1% | MDA-MB-435 melanoma 94.7% | SW-620 colon 89.5% | MCF7 breast 27.2% | HCT-116 colon 69.5% | HCC-2998 colon 86.4% | KM12 colon 73.5%

COc1cccc(/C=C2\SC(=Nc3ccc(NC(C)=O)cc3)NC2=O)c1OC
inactive: SR leukemia 94.8% | RPMI-8226 leukemia 96.7% | OVCAR-8 ovarian 93% | OVCAR-5 ovarian 91.7% | OVCAR-4 ovarian 100% | IGROV1 ovarian 103% | OVCAR-3 ovarian 111% | HS 578T breast 70.5% | NCI/ADR-RES ovarian 102% | T-47D breast 89.2% | BT-549 breast 97.8% | MDA-MB-435 melanoma 52.1% | SW-620 colon 92% | MCF7 breast 92.6% | HCT-116 colon 98% | HCC-2998 colon 101% | KM12 colon 89.4%

COc1ccc(C2Nc3c(c(C(C)(C)C)nn3-c3ccccc3)C(=O)CS2)cc1 (stereo not given)
inactive: SR leukemia 87% | RPMI-8226 leukemia 82.7% | OVCAR-8 ovarian 98.4% | OVCAR-5 ovarian 108% | OVCAR-4 ovarian 114% | IGROV1 ovarian 84.3% | OVCAR-3 ovarian 101% | HS 578T breast 118% | NCI/ADR-RES ovarian 94.8% | T-47D breast 96.5% | BT-549 breast 122% | MDA-MB-435 melanoma 106% | SW-620 colon 107% | MCF7 breast 92.9% | HCT-116 colon 97.7% | HCC-2998 colon 102% | KM12 colon 98.2%

O=C1CC[C@H](c2ccc(O)c3c2C(=O)[C@@H]2O[C@@H]2C3=O)c2cccc(O)c21
inactive: OVCAR-8 ovarian 43.5% | OVCAR-5 ovarian 99.6% | OVCAR-4 ovarian 72.4% | IGROV1 ovarian 90% | HS 578T breast 98.4% | NCI/ADR-RES ovarian 90% | BT-549 breast 86.8% | MDA-MB-435 melanoma 47.3% | HCC-2998 colon 101% | KM12 colon 85.1%
active: SR leukemia 2.02% | RPMI-8226 leukemia -3.81% | OVCAR-3 ovarian -9.05% | T-47D breast -26.1% | SW-620 colon -41.3% | MCF7 breast -31.5% | HCT-116 colon 5.4%

Cn1ccnc1C(=O)/C=C/c1ccccc1
active: RPMI-8226 leukemia -8.79% | OVCAR-3 ovarian 0.598% | HS 578T breast -2.82% | SW-620 colon 5.92% | MCF7 breast 2.27% | HCT-116 colon 9.05% | KM12 colon -20.6%
inactive: SR leukemia 18.9% | OVCAR-8 ovarian 20.9% | OVCAR-5 ovarian 38.7% | OVCAR-4 ovarian 26.8% | SK-OV-3 ovarian 27.5% | NCI/ADR-RES ovarian 20.9% | T-47D breast 18.4% | MDA-MB-435 melanoma 10.8%

CC(C)CC1C(=O)N2CCC[C@H]2C2(O)O[C@](NC(=O)C3C=C4c5cccc6[nH]c(Br)c(c56)C[C@H]4N(C)C3)(C(C)C)C(=O)N12 (stereo not given in full)
inactive: SR leukemia 28.6% | RPMI-8226 leukemia 11.1% | OVCAR-8 ovarian 63.3% | OVCAR-5 ovarian 69.6% | OVCAR-4 ovarian 41% | IGROV1 ovarian 59% | OVCAR-3 ovarian 61.5% | HS 578T breast 89.7% | NCI/ADR-RES ovarian 57.7% | T-47D breast 47.2% | MDA-MB-435 melanoma 62.8% | SW-620 colon 52.3% | MCF7 breast 39.7% | HCT-116 colon 36.1% | HCC-2998 colon 89.1% | KM12 colon 40.3%

COC(=O)c1ccc(NC(=O)c2ccc(-c3cccc([N+](=O)[O-])c3)o2)cc1
inactive: SR leukemia 114% | RPMI-8226 leukemia 102% | OVCAR-8 ovarian 103% | OVCAR-5 ovarian 109% | OVCAR-4 ovarian 92.7% | IGROV1 ovarian 91.6% | OVCAR-3 ovarian 101% | HS 578T breast 92.2% | NCI/ADR-RES ovarian 99% | T-47D breast 96.4% | BT-549 breast 98.9% | MDA-MB-435 melanoma 101% | SW-620 colon 101% | MCF7 breast 76.8% | HCT-116 colon 96% | HCC-2998 colon 102% | KM12 colon 102%

O=C1Nc2c(ccc(Cl)c2Cl)/C1=C\c1cc(C(F)(F)F)cc(C(F)(F)F)c1
inactive: RPMI-8226 leukemia 25.6% | OVCAR-8 ovarian 27.1% | BT-549 breast 14.9% | HCC-2998 colon 12.8%
active: SR leukemia -41.1% | OVCAR-5 ovarian -28.8% | OVCAR-4 ovarian 9.67% | IGROV1 ovarian 3.13% | OVCAR-3 ovarian -34.2% | HS 578T breast -37.6% | NCI/ADR-RES ovarian 8.35% | T-47D breast -0.235% | MDA-MB-435 melanoma -53.4% | SW-620 colon -77.6% | MCF7 breast -3.68% | HCT-116 colon -61.3% | KM12 colon -74.6%

Cc1ccc2c(c1)C(=O)/C(=C/c1cccc(OCC(=O)c3ccc(Cl)cc3)c1)CS2
inactive: OVCAR-8 ovarian 69.7% | OVCAR-5 ovarian 105% | OVCAR-4 ovarian 104% | SK-OV-3 ovarian 115% | OVCAR-3 ovarian 98.1% | HS 578T breast 99.9% | NCI/ADR-RES ovarian 54.4% | T-47D breast 84.9% | BT-549 breast 101% | MDA-MB-435 melanoma 65.3% | SW-620 colon 25.1% | MCF7 breast 47.4% | HCT-116 colon 52.9% | KM12 colon 60.3%
active: SR leukemia 9.06% | RPMI-8226 leukemia -27%

O=c1cc(/C(=C2/C=CC=N2)c2ccc[nH]2)c2cc(Cl)ccc2o1
inactive: SR leukemia 23.7% | RPMI-8226 leukemia 51% | OVCAR-5 ovarian 93.1% | OVCAR-4 ovarian 77% | IGROV1 ovarian 31.5% | HS 578T breast 22.2% | T-47D breast 32% | BT-549 breast 52.1% | SW-620 colon 34.8% | MCF7 breast 70.9% | HCT-116 colon 44.2% | HCC-2998 colon 89.7% | KM12 colon 38.9%
active: OVCAR-8 ovarian -4.06% | OVCAR-3 ovarian -20.3% | NCI/ADR-RES ovarian 5.06% | MDA-MB-435 melanoma 9.82%

CNC(=O)c1cc(Oc2ccc(NC(=O)Nc3ccc(Cl)c(SC)c3)c(F)c2)ccn1
active: T-47D breast -3.32%
inactive: SR leukemia 31.4% | RPMI-8226 leukemia 27.6% | OVCAR-8 ovarian 49.9% | OVCAR-5 ovarian 77.8% | OVCAR-4 ovarian 16.3% | IGROV1 ovarian 56.4% | OVCAR-3 ovarian 61.2% | HS 578T breast 56% | NCI/ADR-RES ovarian 47.8% | BT-549 breast 64.7% | MDA-MB-435 melanoma 32.6% | SW-620 colon 67.5% | MCF7 breast 30% | HCT-116 colon 30.8% | HCC-2998 colon 51.3% | KM12 colon 29.3%

Clc1ccc2c(NCCNc3nc(N4CCCCC4)nc4ccccc34)ccnc2c1
active: SR leukemia -29.5% | RPMI-8226 leukemia -41.6% | OVCAR-8 ovarian -30.5% | OVCAR-3 ovarian -64.7% | T-47D breast -29.7% | MDA-MB-435 melanoma -66.4% | SW-620 colon -36.6% | HCT-116 colon -25.4% | KM12 colon 7.18%
inactive: OVCAR-5 ovarian 25.4% | OVCAR-4 ovarian 34.2% | IGROV1 ovarian 30.4% | HS 578T breast 37.9% | NCI/ADR-RES ovarian 25.4% | BT-549 breast 53.7% | MCF7 breast 14.5% | HCC-2998 colon 10.6%

COc1cc2c(cc1-c1c(C)noc1C)ncc1nc(-c3ccccn3)n([C@H](C)COC(F)F)c12
inactive: SR leukemia 27.8% | OVCAR-8 ovarian 35.1% | OVCAR-5 ovarian 76.6% | OVCAR-4 ovarian 52.6% | IGROV1 ovarian 52.6% | OVCAR-3 ovarian 47.4% | NCI/ADR-RES ovarian 33.6% | T-47D breast 35.2% | BT-549 breast 57.7% | MDA-MB-435 melanoma 46.4% | SW-620 colon 65.1% | MCF7 breast 19.7% | HCT-116 colon 35.5% | HCC-2998 colon 49% | KM12 colon 47.4%
active: RPMI-8226 leukemia 8.62% | HS 578T breast 3.88%

Cc1cn2c(/C=C3/C(=O)Nc4c3ccc3ccccc43)c(C(F)(F)F)nc2s1
active: SR leukemia 8.46% | OVCAR-3 ovarian -1.83% | NCI/ADR-RES ovarian 5.22% | MDA-MB-435 melanoma -47.2%
inactive: RPMI-8226 leukemia 14.7% | OVCAR-8 ovarian 27.7% | OVCAR-5 ovarian 43.4% | OVCAR-4 ovarian 51.3% | IGROV1 ovarian 42.1% | HS 578T breast 16.5% | T-47D breast 28.1% | BT-549 breast 37.2% | SW-620 colon 18.2% | MCF7 breast 15.4% | HCT-116 colon 30.6% | HCC-2998 colon 46.6% | KM12 colon 15.3%

NC(=O)c1cc(I)ccc1NC(=O)/C=C/c1ccccc1Cl
inactive: OVCAR-8 ovarian 31.3% | OVCAR-5 ovarian 38.2% | IGROV1 ovarian 77.5% | T-47D breast 26.6% | BT-549 breast 70.1% | SW-620 colon 26.9% | HCT-116 colon 14.5% | HCC-2998 colon 23.4% | KM12 colon 10.6%
active: SR leukemia -30.4% | RPMI-8226 leukemia -11.5% | OVCAR-4 ovarian 9.92% | OVCAR-3 ovarian -40.8% | NCI/ADR-RES ovarian 8.88% | MDA-MB-435 melanoma -31.8% | MCF7 breast 7.38%

CC(C)(C)N1CCC1CN (stereo not given)
inactive: SR leukemia 101% | OVCAR-8 ovarian 97.5% | OVCAR-5 ovarian 107% | OVCAR-4 ovarian 103% | SK-OV-3 ovarian 104% | IGROV1 ovarian 112% | OVCAR-3 ovarian 103% | HS 578T breast 117% | NCI/ADR-RES ovarian 113% | T-47D breast 96.3% | BT-549 breast 118% | MDA-MB-435 melanoma 104% | SW-620 colon 104% | MCF7 breast 126% | HCT-116 colon 99.5% | KM12 colon 107%
